Beta apoptosis = beta cell apoptosis inhibition | INS-1E cytokine-induced death, ATP luminescence, 48 h; percent of positive-control rescue, neutral wells zero | protection from apoptosis, % (no concentration beside the values) | hit rate 0.8% among 300,000 | AID 435005;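 active = Every replicate reaches about 75%, or at least half do and their mean reaches it too, limit read from the data; inconclusive = At least half of replicates reach the limit but their mean does not; inactive = Under half of replicates reach the limit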;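 also: 0% = cytokine-treated negative control wells and 100% = positive control rescue; higher means more ATP so stronger rescue from cytokine killing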
Bfl-1 A1 inh = inhibitors of the anti-apoptotic protein A1, read as caspase activation; MEF A1-2A-BIM cells, Caspase-Glo 3/7 luminescence, 3 h; percent of clofoctol response, vehicle zero; AID 2462; caspase activation, % (no concentration beside the values); hit rate 0.066% among 330,000;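 active = over half of replicate activation scores above 10%, or exactly half above 10 with the replicate mean above 10; inconclusive = replicate mean below 10 yet half the replicates above 10; inactive = over half of replicates below 10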
CSC inhib = blocks cancer stem cells. cancer stem cell-like cells viability, luminescence. inhibition, % at 7.5 µM. hit rate 1.1% among 300,000; in the data active = inhibition above about 75%; inconclusive = no clear call, values can overlap the other calls; tested in HMLE shEcad cells
Mdm2 MdmX PPI = inhibitors of human Mdm2/MdmX interaction | O15151+Q00987 | SaOS-2 split-luciferase Mdm2/MdmX complementation, luminescence | inhibition, % at 8 µM | hit rate 3% among 330,000 | AID 485346;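 active = inhibition of at least 50% at 8 µM in the primary screen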
aSyn UTR inh = MLPCN primary screen, SNCA 5' untranslated region. inhibition, % (tested at 7.5 µM). alpha-synuclein 5'UTR reporter, inhibitor activity. hit rate 0.82% among 300,000. AID 1813; in the data active = inhibition above about 60%; inconclusive = no clear call, values can overlap the other calls;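 also: H4 neuroglioblastoma cells stably carrying SNCA 5'UTR luciferase fusion; 0% = DMSO wells and 100% = positive control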
Mdm2 MdmX conf = confirmation of human Mdm2/MdmX interaction inhibitors | inhibition, % at 8 µM | shares compounds with Mdm2 MdmX PPI | AID 489028 | Mdm2-MdmX binding, luminescent assay | hit rate 55% among 10,000; in the data active = inhibition above about 40%
FLuc counter = inhibits full-length luciferase, flagging false Mdm2/MdmX hits; shares compounds with Mdm2 MdmX PPI; AID 504607; hit rate 77% among 6,200; SaOS-2 full-length luciferase counterscreen, luminescence; inhibition, % at 8 µM;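 active = mean inhibition at 8 µM reaching about 37%, which flags the compound as non-specific, limit read from the data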;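 also: p53-null SaOS-2 cells with luciferase driven by a doxycycline-inducible promoter; compound on cells about two nights before reading with doxycycline added after day one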
The depositor's hits bear a star; i = inactive; ? = inconclusive; . = no result shown. This is a sample that favours compounds with a hit; in the whole collection about 4.1% have one here.

SMILES | Beta apoptosis | Bfl-1 A1 inh | CSC inhib | Mdm2 MdmX PPI | aSyn UTR inh | Mdm2 MdmX conf | FLuc counter
CSCCC(NC(=O)c1ccco1)C(=O)Nc1ccncc1 (stereo not given) | -5.2 | 0.0 | 4.8 | 4.1 | -16.8 | . | .
Cc1cccc(-n2ncc3c2CCCC3NC(=O)CCN2CCCO2)c1C (stereo not given) | 7.6 | 0.5 | -3.1 | 14.4 | 3.7 | . | .
Cc1ccc(NC(=S)/N=C(\N)Nc2nc(C)c3cc(C)ccc3n2)c(C)c1 | -5.1 | -1.1 | 11.4 | 71.9* | 27.3 | 41.4* | 79.4*
CCOC(=O)c1c(NC(=O)c2nn(CC)cc2Br)sc(C)c1C | 8.7 | 0.6 | 15.7 | 6.9 | 9.3 | . | .
COc1cc(-c2noc(C)c2/C=C/c2ccc(N)cc2)cc(OC)c1OC | 51.6 | -0.1 | -15.2 | 83.7* | 103.8* | 86.0* | 107.9*
O=C1CCc2cc(S(=O)(=O)NCCc3ccccc3)cc3c2N1CC3 | -2.4 | 0.1 | -8.8 | 5.8 | -9.8 | . | .
CC(=O)Nc1cccc(NC(=O)CSc2nc3c(=O)n(C)c(=O)n(C)c3n2C)c1 | -4.7 | 1.3 | -0.3 | 10.5 | -0.4 | . | .
C=C1CCc2c([nH]c3ccc(OCC(C)C)cc23)C1=O | 139.4* | 4.8 | 86.7* | 97.9* | -2.2 | 31.8 | .
CCOc1cc(CNC2CCCC2)cc(Cl)c1OCc1ccccc1 | 17.0 | 0.3 | . | 51.9* | -13.8 | 26.1 | .
CCCN(CCC)C(=O)CSc1nc2n[nH]c(C)c2c(=N)n1-c1ccc(OC)cc1 | 25.6 | -0.3 | 1.5 | 50.3* | 52.7 | 19.4 | .
O=C1N(c2ccccc2)C[C@@H]2C[C@@H](c3cc4ccccc4o3)N3CCC[C@@]123 | . | . | . | 97.8* | i | 98.0* | 35.1
Cc1ccc(C)c(NC(=O)CSc2nnc(C3CCCCC3)o2)c1 | 1.8 | 0.2 | -16.4 | 11.1 | -14.3 | . | .
CCc1nnc(NC(=O)CSc2ccc(-c3ccc(F)cc3)nn2)s1 | 3.0 | 0.4 | -2.1 | -16.2 | -10.5 | . | .
COc1cc(-c2noc(C)c2C#Cc2ccc(N)cc2)cc(OC)c1OC | 24.9 | 0.8 | 107.8* | 89.3* | 87.8* | 69.8* | 88.6*
COc1ccc(COc2cc(-c3cccc(OC)c3)nc3ccc(NC(=O)c4ccc(OC)cc4)cc23)cc1 | 25.4 | -0.2 | 62.2 | 52.3* | 17.9 | 40.1* | 62.1*
CCOc1ccc(N(CC(=O)NCCSCc2ccco2)S(=O)(=O)c2ccc(C)cc2)cc1 | . | -0.5 | 2.9 | -25.8 | 14.6 | . | .
CC(Oc1ccccc1F)C(=O)Nc1ccc2ccccc2c1 (stereo not given) | -2.4 | -0.7 | 5.9 | 68.1* | 2.0 | 62.7* | 65.8*
O=C1C=C(c2cccc(Cl)c2)C[C@@H](c2ccc3c(c2)OCO3)C1 | -0.5 | 0.5 | 34.1 | 3.3 | . | . | .
CC(C)(C)c1nc(NC(=O)Nc2ccccc2)sc1Br | 9.1 | -0.2 | 3.5 | 66.0* | -57.8 | 3.9 | .
Cc1cc(=O)oc2cc(OCC(=O)N3CCc4ccccc4C3)ccc12 | -4.1 | 0.5 | -7.3 | 0.5 | 10.4 | . | .
COc1ccc2[nH]c(=O)c(CN(Cc3cccs3)S(=O)(=O)c3cccc4nsnc34)cc2c1 | . | . | . | 75.1* | 75.9* | 76.4* | 44.8*
COc1ccc([C@H]2CC(=O)C=C(c3ccc4ncccc4c3)C2)cc1 | 0.2 | 0.0 | 47.1 | 19.4 | . | . | .
COc1ccc(/C=c2\s/c(=C(/C#N)C(=O)NCc3ccco3)n(-c3ccccc3)c2=O)cc1 | 6.2 | -1.0 | 3.7 | 68.1* | 5.1 | -1.3 | .
CC(=O)Nc1nc(-c2ccc3ccccc3c2)cs1 | 7.8 | -4.5 | -0.9 | -254.7 | -143.1 | . | .
CC1C(c2ccccc2)N(C)C(c2ccccc2)C(C)C1(O)C#Cc1ccccc1 (stereo not given) | 10.3 | 0.1 | . | 71.2* | . | 24.9 | .
CC1(C)Oc2ccc3ccc(=O)oc3c2-c2cn[nH]c21 | 3.6 | -0.1 | 3.0 | 59.9* | -5.5 | 19.1 | .
O=C(Cc1ccc(N2CCNC2=O)cc1)N1CCCC(Nc2ccc(F)c(F)c2)C1 (stereo not given) | 2.2 | 0.5 | 83.5* | 53.9* | 13.2 | 75.3* | 56.1*
CCOC(=O)[C@H]1[C@H]2COc3ccc(C)cc3[C@@H]2N2C(=O)c3ccccc3NC(=O)[C@@]12C | 0.4 | -0.1 | 2.3 | 17.5 | . | . | .
COC(=O)c1cccc(-n2sc3ccccc3c2=O)c1 | 6.8 | -10.7 | 25.3 | 27.8 | . | . | .
